Assay outcomes (PubChem)
MazF activator: activators of E. coli MazEF toxin-antitoxin RNase, primary screen, biochemical, fluorescence, uHTS; AID 504720, 2011; actives 0.32% (n = 350,000); FAM/BHQ RNA-DNA oligo cleavage fluorescence, 5 h; activation, % at 20 µM; in the data active means activation above about 50%
Target sequence (P0AE70 whole entry, looked up): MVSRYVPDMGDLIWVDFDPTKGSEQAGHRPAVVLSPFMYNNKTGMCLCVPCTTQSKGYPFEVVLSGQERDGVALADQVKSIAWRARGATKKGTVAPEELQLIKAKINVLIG
BH1578 lux ind: inducers of Vibrio cholerae quorum light production without autoinducers, primary screen, BH1578 luxS cqsA deficient, single point | V. cholerae BH1578 lux reporter, luminescence, 6 h | activation, % at 18.7 µM | actives 0.16% (n = 350,000) | AID 588436, 2011; in the data active means activation mostly above about 9.7%, no sharp cut-off
PrPC TRFRET: inhibitors of human cell surface prion protein PrPC, primary screen, cell-based, TR-FRET; Major prion protein (Homo sapiens), P04156; TR-FRET read-out; inhibition, % at 13.8 µM; actives 0.43% (n = 370,000); AID 720596, 2013; in the data active means inhibition above about 24%; further: 0% = median of the test wells and 100% = reference compound wells
DUSP3 inh: VHR1 phosphatase inhibitors, primary screen, biochemical, absorbance, uHTS | inhibition, % at 13.3 µM | Dual specificity protein phosphatase 3 (Homo sapiens), P51452 | actives 0.52% (n = 290,000) | AID 1654, 2009 | recombinant VHR phosphatase, pNPP absorbance; in the data active means inhibition above about 50%
Target sequence (P51452 whole entry, looked up): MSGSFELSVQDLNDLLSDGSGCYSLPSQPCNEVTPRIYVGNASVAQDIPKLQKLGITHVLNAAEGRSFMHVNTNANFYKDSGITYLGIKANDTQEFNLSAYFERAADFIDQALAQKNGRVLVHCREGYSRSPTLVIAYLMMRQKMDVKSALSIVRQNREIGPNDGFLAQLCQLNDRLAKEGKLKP
Yp Topo-I inh: Yersinia pestis topoisomerase I inhibitors, primary screen, biochemical, cleavage product accumulation, plate reader, single point; actives 0.064% (n = 360,000); activity, % at 10 µM; DNA topoisomerase I (Yersinia pestis CO92); Y. pestis Topo-I cleavage product accumulation; in the data active means activity above about 50%, passing the limit was not always enough
CCHF vOTU inh: CCHFV vOTU protease inhibitors, primary screen, biochemical, Pep-AMC substrate, fluorescence | inhibition, % at 11.5 µM | actives 0.55% (n = 370,000) | AID 651958, 2012; in the data active means inhibition above about 30%; further: 0% = vehicle wells with enzyme and 100% = no enzyme wells
* hit, by the source's call; i = inactive; / = no result shown; + = active, no number. Sampled rows, rich in hits. Any-hit rate of the full collection: about 1.8%.

SMILES	MazF activator	BH1578 lux ind	PrPC TRFRET	DUSP3 inh	Yp Topo-I inh	CCHF vOTU inh
O=C1C(=O)N(Cc2ccc(-c3ccccc3)cc2)c2ccc(OC(F)(F)F)cc21	/	/	15	/	/	/
COC(=O)[C@]12C[C@H](CC(=O)N3CCCCC3)C(=O)N(Cc3cccc4ccccc34)C1=C[C@H](COCc1ccccc1)O[C@@H]2C	/	/	1	/	/	9
CC(=O)CC[C@H]1CC[C@]2(CCCN(C(=O)C(C)(C)C)C2)O1	/	/	2	/	/	-2
CCC(=O)OCC(=O)Nc1cc(C)c(C)cc1[N+](=O)[O-]	-1	i	-23	51*	-2	2
O=C(Nc1ccc(S(=O)(=O)NCc2ccccc2)cc1)c1ccccc1[N+](=O)[O-]	116*	0	-16	-1	1	-2
COC(=O)[C@]12C[C@H](CC(=O)NCc3ccccc3)C(=O)N(Cc3ccco3)C1=C[C@H](C(C)(C)C)O[C@@H]2C	/	/	0	/	/	16
O=C(N/N=C/c1ccccn1)c1cc(-c2ccc3ccccc3c2)n[nH]1	15	0	-8	51*	2	-5
O=C(Nc1nc2ccccc2s1)c1cccc(S(=O)(=O)N2CCc3ccccc32)c1	-9	0	13	15	-16	-1
Cn1nnnc1Sc1ncnc2scc(-c3ccc(F)cc3)c12	10	0	-4	-27	1	9
CC1CN(C(=O)c2cc3cc(F)ccc3[nH]2)CC(C)O1 (centres undefined)	1	i	10	53*	-2	8
CC(Oc1ccc2c3c(c(=O)oc2c1)CCCC3)C(=O)NCC(O)c1ccccc1 (centres undefined)	1	1	2	-3	8	-12
O=[N+]([O-])c1ccc(NC2CCN(Cc3ccccc3)CC2)c2ccncc12	58*	-1	-28	16	0	9
COc1cccc(CN2CCN(C(=O)C3CCC(=O)N(C4CCCC4)C3)CC2)c1 (centres undefined)	1	0	0	51*	-8	7
COc1cc(/C=C(\C#N)C(N)=O)ccc1OCc1c(C)no[n+]1[O-]	5	i	9	-11	1	1
O=C(CCSCc1ccc(Cl)cc1)NCCC1=CCCCC1	-4	i	3	4	65*	3
O=C(NCc1cccc(CNC(=O)C(=O)NCC2CCCO2)c1)C(=O)NCC1CCCO1 (centres undefined)	11	227*	-2	25	1	-10
CCC(CC)C(C(=O)NCc1ccccc1)N1CCN(C(=O)C2CCCO2)CC1 (centres undefined)	/	/	7	/	/	-9
CC(=NNC(=O)CSc1nnc(-c2ccccc2)n1-c1ccccc1)c1cccc([N+](=O)[O-])c1	/	/	7	/	/	10
CCOC(=O)[C@@H]1c2[nH]c3ccccc3c2C[C@@]2(C(=O)OC)C=CCN12	/	/	-5	/	/	11
CCN(CC)c1ccc2c(-c3ccc(S(=O)(=O)O)cc3S(=O)(=O)[O-])c3ccc(=[N+](CC)CC)cc-3oc2c1	i	-6	/	31	+	/
Cc1ccc(CNc2ccc3c(c2)OCO3)cc1	59*	i	/	-21	0	/
Cc1ccc(C(=O)NCCc2nnc3ccc(SCC(=O)NCc4ccc(F)cc4)nn23)cc1	-10	0	-10	57*	13	6
O=C(N1CCN(c2ccccc2)CC1)C(F)(F)C(F)F	-2	2	3	52*	-1	0
CCOC(=O)c1c(C)[nH]c(C)c1C(=O)CSc1nc2ccccc2n1CC	1	0	-1	55*	1	4
O=C(c1ccc(Cl)c(S(=O)(=O)NCc2ccccc2)c1)N1CCN(c2ccccn2)CC1	-1	i	/	54*	29	/
CC(=NO)C1CCC2C3CCC4=CC(=NO)CCC4(C)C3C(O)CC12C (centres undefined)	12	17*	12	/	15	11
